The structures appear in SMILES notation. Compounds without any hit were thinned out: in the full panel of roughly 83,000, 20% have a hit.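 The endpoint reported here, percent growth, reads 100 for growth as untreated, 0 for no net growth and -100 for all cells dead.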 Unmarked numbers belong to inactive results. Calls of active or inactive are those of the source. The calls were made as follows: active = growth percent below 10; inactive = the rest.

Growth data for 38 molecules are collected here from PubChem BioAssay (NCI).

For the first assay, the system named is NCI-H460 lung. Nature of the assay: NCI-60 one-dose screen, 48 h (100 = growth as untreated, 0 = no growth, -100 = all killed). To be noted: 10 µM unless noted.
Turning to `C=C(C)[C@@H]1CC[C@]2(C(=O)NC3CCCCC3)CC[C@]3(C)[C@H](CC[C@@H]4[C@@]5(C)CCC(=O)C(C)(C)[C@@H]5CC[C@]43C)[C@@H]12`, the growth was 98.3%. On the same count and under the same terms, for `O=[N+]([O-])c1ccc(-c2cc(-c3ccc(Nc4nc(Nc5ccc(Cl)cc5)nc(Nc5ccc(Cl)cc5)n4)cc3)no2)cc1` the value was 95.9%; for `Cc1c2c(c(C)c3c1oc1cc(O)ccc13)C(=O)N(CCN1CCCCC1)C2=O`, 38.7%.

The next assay concerns HOP-92 NSCLC. The description is as above. The note with it: 10 µM unless noted.
As to `COc1cc(Cn2ncc3ccc(NC(=O)c4cc5ccccc5oc4=N)cc32)cc(OC)c1OC`, the growth is 71.9%.

Consider `N=C1C(c2nc(-c3ccc(Br)cc3)cs2)=C(O)CN1Cc1cccnc1`, for which the growth was -47.3% (active). Turning to `COc1ccc(/C=C/c2c(C(=O)/C=C/c3cccs3)c(C)nc3ccccc23)cc1`, the growth is 42.7%. Turning to `N#C/C(=C\c1ccc(Br)cc1)n1nnc2cc(F)c(F)cc21`, the growth was -9.69% (active). As for `C[C@@H]1N=C(c2ccc3ccccc3n2)Nc2nc3ccccn3c2C1=O`, the growth was 97.2%. Same read-out and setting: then `CCCCc1ccc(Nc2ccc(Nc3ccc(CCCC)cc3S(=O)(=O)O)c3c2C(=O)c2ccccc2C3=O)c(S(=O)(=O)O)c1`, with 59.4%. The same measure, in the same setting: then `COc1ccc(OC)c2c1[nH]c(=O)c1c3ncccc3cn21`, with 57.4%. For `COc1ccc(NC(=O)CSc2nc(C)c(C(C)=O)n2-c2ccc(Cl)cc2)cc1`, the growth was 106%. Same read-out and setting: then `COc1cccc(-c2nn(-c3ccccc3)cc2-c2ccnc(NCCNC(=O)Nc3cccc(C(F)(F)F)c3)c2)c1`, with 0.983% (active); and `O=C(NCCCNc1cc(-c2cn(-c3ccccc3)nc2-c2cccc(O)c2)ccn1)c1ccccc1`, with 49.8%. Same read-out and setting: then `Cc1cc(NCc2cc(Nc3ccnc4cc(Cl)ccc34)ccc2F)nc(N2CCCC2)n1`, with 41.3%. Same read-out and setting: for `Oc1ccc(CN2CCC(N3CCOCC3)CC2)c2cccnc12` the value was -16% (active); for `CCN(CC)c1nc(SCC(=O)Nc2nc3ccc(C)cc3s2)nc(-c2ccccc2)c1C#N`, 55.4%.

Consider `Clc1cccc(Cl)c1C(Nc1nc2ccccc2s1)Nc1nc2ccccc2s1`, for which the growth is 17.3%. Same read-out and setting: then `C[C@H]1[C@H]2[C@H]3CC[C@@H]4[C@@]5(C)C/C(=C/c6cccnc6)C(=O)C(C)(C)[C@@H]5CC[C@@]4(C)[C@]3(C)CC[C@]23CO[C@]1(C)[C@@H](C(=O)/C=C\c1cccnc1)C3`, with -20% (active); and `O=c1ccn2nc3ccccc3c2[nH]1`, with 71.2%. As for `COc1ccccc1NC(=O)N/C(N)=N/c1nc2ccccc2s1`, the growth is 62.1%.

Take `COc1c(CCC[P+](c2ccccc2)(c2ccccc2)c2ccccc2)cc2c(c1OC)OCO2`: the growth was -4.16% (active). Still for that read-out and setting: then `COc1ccc(C(=O)Nn2c(NCC(=O)N3c4ccccc4Sc4ccccc43)nnc2-c2ccc(O)cc2)cc1`, with 87.9%; and `COc1ccc(-c2nc3c(c(=O)n2C(C)=O)C(c2ccc(Cl)cc2)c2sc4c(Cl)cccc4c2O3)cc1` (stereo unspecified), with -15.7% (active). In the case of `Cc1nc2c(c(N3CCCc4ccccc43)n1)CCC2`, the growth is 0.664% (active).

For the molecule `CC1=C([Se]CC(OC(=O)CC[Se]c2ccccc2)C(=O)NCCCCCC(=O)OCc2ccccc2)C(=O)c2ccccc2C1=O` (stereo unspecified), the growth was -5.98% (active). Regarding `Cc1cc(NCCCCNc2ccnc3cc(Cl)ccc23)nc(Nc2ccc(C(=O)N3CCCC3)cc2)n1`, the growth was 72.6%. Same read-out and setting: for `Cc1ccc(N(C(=O)CCc2c[nH]c3ccccc23)[C@H](C(=O)Nc2ccc(Cl)cc2)c2cccc([N+](=O)[O-])c2)cc1` the value was 75.9%; for `O=c1[nH]c2ccccc2n1C1CCN(CCOc2ccccc2)CC1`, 37.1%.

For the molecule `c1ccc2c(c1)nc(CN1CCOCC1)n1cc(N3CCCC3)nc21`, the growth was -2.06% (active). In the case of `CC/C=C1/C(=O)C=C[C@@H]1C/C=C\CCCC(=O)O`, the growth is 121%.

As for `COC(=O)[C@]12CC[C@@H](C)[C@H](C)[C@@H]1C1=CC[C@@H]3[C@@]4(C)C(C=O)=C[C@@](C)(COS(C)(=O)=O)C4[C@H](O)C[C@@]3(C)[C@]1(C)CC2` (stereo partly specified), the growth was -74.3% (active). For the molecule `CCCCCCCCn1ccc2cc(NC(=O)Cn3cc(CN4CCCC4)nn3)ccc21`, the growth was 28%.

As to `CCCCCCCOc1c(OC)cc(C2CC(=O)Nc3c2c(C)nn3-c2nc3ccccc3[nH]2)cc1OC` (stereo unspecified), the growth is -8.34% (active). Consider `COc1cc(-c2nc(N3CCN(C)CC3)c3ccccc3n2)cc(OC)c1OC`, for which the growth is 44.3%.

Regarding `CCC(CO)Nc1nc2ccc(Cl)cc2c2ccccc12` (stereo unspecified), the growth was 48.9%. For `NS(=O)(=O)c1ccc(-n2nc(C(=O)N/N=C\c3ccc(F)cc3)cc2-c2ccc(Cl)cc2)cc1`, the growth is 56%. In the case of `O=S(=O)(NCCCNc1cc(-c2c(-c3cccc(O)c3)nc3sccn23)ccn1)c1cccc(Cl)c1`, the growth was 111%. Take `CC(=O)n1c(-c2ccc(Cl)cc2)nc2c(c1=O)C(c1ccc(Cl)cc1)c1sc3c(Cl)cccc3c1O2` (stereo unspecified): the growth is 1.47% (active). `C=C(C)[C@@H]1CC[C@]2(C(=O)NC3CCCCC3)CC[C@]3(C)[C@H](CC[C@@H]4[C@@]5(C)CCC(=O)C(C)(C)[C@@H]5CC[C@]43C)[C@@H]12`: the growth is 81.5%. For `O=[N+]([O-])c1ccc(-c2cc(-c3ccc(Nc4nc(Nc5ccc(Cl)cc5)nc(Nc5ccc(Cl)cc5)n4)cc3)no2)cc1`, the growth is 66.1%. On to `Cc1c2c(c(C)c3c1oc1cc(O)ccc13)C(=O)N(CCN1CCCCC1)C2=O`, for which the growth is 92.4%.
